# Laboratory results taken from PubChem BioAssay.
# Activity calls are given as the source filed them.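 How the source made its calls, unless noted: active means inhibition at or above 50% at 10 µM; inactive means inhibition below 50%.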
# Key:
# [1] = inhibitors of TNFa-induced NFkB p65 translocation, primary screen, imaging, HUVEC, MLSMR starter and 10KST1 sets (AID 438;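 active means inhibition above 20% together with a positive visual image hit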;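 further: compound added about 3h40 before a 20 min TNFalpha stimulation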;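 on inhibition: signal is the nuclear over cytoplasmic p65 intensity ratio per well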); conditions: HUVEC TNFa-induced p65 nuclear translocation; cell count: measured here: nuclei count (cytotoxicity indicator), at 2.08 µM; inhibition: at 2 µM, stronger effect = higher value, 0% TNFa-plus-vehicle, 100% no-TNFa wells
# [2] = reduction of polyQ htt aggregates in cells – imaging, exon1htt(103Q)mCFP cells, high-content imaging, primary screen (AID 483;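 active means visual image review flags a hit and inhibition of aggregation exceeds 20%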;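 further: compound exposure lasted 3 days before fixation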;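 on nuclei count: percent of the per-plate median nuclei count of sample wells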); conditions: exon1htt(103Q)mCFP cell line, aggregate imaging, at 2 µM; inhibition of aggregation: stronger effect = higher value; nuclei count: measured here: cell count, toxicity
# [3] = endothelial E-selectin expression blockers – imaging, HUVEC, immunofluorescence, MLSMR starter and 10KST1 sets, primary screen (AID 487;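 active means visually confirmed hit in the image check and inhibition above 20%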;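 on inhibition: signal is fraction of cell area covered by stained E-selectin grains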;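 on nuclei count: 100% = median nuclei count of all wells on the same plate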); conditions: HUVEC TNFalpha-induced E-selectin immunofluorescence imaging, at 2 µM; inhibition: stronger effect = higher value; nuclei count: measured here: cell number, toxicity
# [4] = target: Voltage-gated potassium channel subunit beta-2 (Rattus norvegicus) (UniProt P62483); test: inhibitors of rat Kvbeta2 reductase activity – biochemical, NADPH fluorescence, primary screen (AID 622;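 active means fluorescence slope higher than the sample average by over 3 SD, cut at about -0.22 in these data, passing the limit was not always enough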;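 further: slope of raw intensity against log time taken from 70 to 1610 s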); conditions: recombinant KvBeta, 4-cyanobenzaldehyde reduction, at 10 µM, stronger effect = higher value
# [5] = target: Voltage-gated potassium channel subunit beta-2 (Rattus norvegicus) (UniProt P62483); test: enhancers of rat Kvbeta2 NADPH turnover – biochemical, NADPH fluorescence, primary screen (AID 623;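 active means NADPH fluorescence slope more negative than the mean of all samples by about 3 SD, 99.7% confidence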;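 further: fluorescence intensity change per second fitted from 20 to 320 s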); conditions: Recombinant KvBeta, NADPH fluorescence decrease slope, 10 min; at 10 µM; stronger effect = lower value
# [6] = target: Alpha-2C adrenergic receptor (Homo sapiens) (UniProt P18825); test: compounds altering alpha2C-coupled GIRK flux – cell-based, HEK293 alpha2C/GIRK1/2, thallium flux, primary screen (AID 624;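 active means fluorescence slope after compound addition differing from the mean of all screened samples at 99.7% confidence, in either direction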;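 further: slope of fluorescence ratio to pre-addition baseline per second over 15 to 24 s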); conditions: thallium flux BTC fluorescence, at 10 µM, actives lie on both sides
# [7] = blockers of RIG-like receptor reporter activation – cell-based, Sendai virus stimulus, luciferase, 10K MLSCN set, TLR/RLR signaling modifier project, primary screen (AID 602276); conditions: HEK293 RL24 IRF3 luciferase reporter, at 10 µM, stronger effect = higher value;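 further: firefly luciferase from ISG56 promoter only with Renilla not read in this screen; 0% = Sendai virus plus DMSO and 100% = medium plus DMSO without virus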
# [8] = TLR3 IRF3 reporter activation blockers – cell-based, poly I:C stimulus, luciferase, 10K MLSCN set, primary screen (AID 602277;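 active means inhibition of the reporter signal at or above 50%; inactive means inhibition below 50%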); conditions: HEK293-TLR3 RL24 IRF3 luciferase reporter, at 10 µM, stronger effect = higher value
# Sequence of Voltage-gated potassium channel subunit beta-2 (Rattus norvegicus) (P62483 whole entry, looked up): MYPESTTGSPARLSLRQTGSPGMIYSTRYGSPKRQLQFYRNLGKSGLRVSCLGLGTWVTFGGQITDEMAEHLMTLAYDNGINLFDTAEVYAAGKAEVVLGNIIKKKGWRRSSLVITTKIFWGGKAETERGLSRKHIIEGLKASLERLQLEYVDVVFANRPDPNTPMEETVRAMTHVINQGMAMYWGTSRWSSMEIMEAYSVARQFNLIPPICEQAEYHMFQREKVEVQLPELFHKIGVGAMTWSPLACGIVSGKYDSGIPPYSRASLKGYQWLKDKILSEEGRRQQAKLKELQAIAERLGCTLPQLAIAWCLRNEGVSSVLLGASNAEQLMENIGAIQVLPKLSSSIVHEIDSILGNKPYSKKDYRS
# Sequence of Alpha-2C adrenergic receptor (Homo sapiens) (P18825 whole entry, looked up): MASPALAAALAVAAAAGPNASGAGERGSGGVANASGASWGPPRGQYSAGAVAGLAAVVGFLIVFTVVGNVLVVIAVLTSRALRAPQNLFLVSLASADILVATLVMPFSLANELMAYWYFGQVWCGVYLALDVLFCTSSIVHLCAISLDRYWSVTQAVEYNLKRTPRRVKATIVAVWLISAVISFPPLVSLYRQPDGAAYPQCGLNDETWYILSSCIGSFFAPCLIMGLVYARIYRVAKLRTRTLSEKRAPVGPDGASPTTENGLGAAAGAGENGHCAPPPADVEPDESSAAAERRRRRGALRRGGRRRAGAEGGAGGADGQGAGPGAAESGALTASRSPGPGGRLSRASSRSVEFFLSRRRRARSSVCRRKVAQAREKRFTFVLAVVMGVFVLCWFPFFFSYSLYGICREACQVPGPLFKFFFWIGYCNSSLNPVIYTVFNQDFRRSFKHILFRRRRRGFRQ
SMILES,cell count [1],inhibition [1],inhibition of aggregation [2],nuclei count [2],inhibition [3],nuclei count [3],fluorescence slope [4],NADPH fluorescence slope [5],slope [6],inhibition [7],inhibition [8]
COc1ccc(OC)c(-c2nnc(SCC(=O)NC3CCCCC3)o2)c1,738,2.1% (inactive),13.9% (inactive),97.8%,-24.5% (inactive),114%,-0.574 (inactive),-1.4e-05 (inactive),0.00689 (inactive),-17.4% (inactive),0.755% (inactive)
CCOC(=O)Cn1c(=N)n(CCOc2cccc(C)c2)c2ccccc21,426,-18.5% (inactive),19.9% (inactive),108%,-112% (inactive),224%,-0.322 (inactive),2e-05 (inactive),0.00636 (inactive),11.4% (inactive),19.4% (inactive)
CCn1c(=S)ccc2ccc(OC)cc21,296,5.3% (inactive),-4.2% (inactive),77.6%,-13.4% (inactive),120%,-0.599 (inactive),-9.6e-06 (inactive),0.0055 (inactive),-6.3% (inactive),29% (inactive)
COCCN(CCOC)Cc1c(C)[nH]c2ccccc2c1=O,398,6.8% (inactive),12.7% (inactive),93.3%,1.8% (inactive),104%,-0.351 (inactive),-1.7e-05 (inactive),0.00544 (inactive),3.05% (inactive),24.8% (inactive)
N#CCC(=O)N1CCn2c1nc1ccccc12,301,-3.4% (inactive),-20.8% (inactive),94.4%,-16.4% (inactive),101%,-0.492 (inactive),-3.8e-05 (inactive),0.00588 (inactive),11.2% (inactive),24.2% (inactive)
COCCn1c(COc2ccc(Cl)cc2)nnc1SCC(N)=O,424,3.4% (inactive),7.6% (inactive),93.8%,-31.9% (inactive),119%,-0.586 (inactive),-6e-05 (inactive),0.00579 (inactive),18.2% (inactive),25.2% (inactive)
Cc1nc(SCC(=O)Nc2cc(C)on2)c2c3c(sc2n1)CCCC3,461,2.5% (inactive),-13.2% (inactive),93.7%,-33.9% (inactive),110%,-0.579 (inactive),-5.9e-05 (inactive),0.00594 (inactive),6.61% (inactive),11.9% (inactive)
CC1=Nn2c(nnc2-c2ccc(F)cc2)SC1,340,-2.4% (inactive),4% (inactive),107%,-66% (inactive),95.6%,-0.33 (inactive),-4.3e-05 (inactive),0.00575 (inactive),-12.4% (inactive),-3.16% (inactive)
COc1ccc(-c2nc(CSCC(=O)N3CCN(c4cccc(C)c4)C(C)C3)c(C)o2)cc1OC (centres undefined),549,2.3% (inactive),11.5% (inactive),92.1%,5.7% (inactive),83.2%,-0.429 (inactive),-5.4e-05 (inactive),0.00539 (inactive),4.11% (inactive),8.34% (inactive)
Cc1cccc(NC(=O)c2cc(NC(=O)c3ccco3)ccc2N2CCCCC2)c1,635,-3.9% (inactive),-3.7% (inactive),113%,-48.5% (inactive),107%,-0.52 (inactive),-1.8e-05 (inactive),0.0032 (inactive),8.72% (inactive),8.79% (inactive)
COc1ccc(CNC(=O)CN(C(=O)c2ccc(CN3CCOCC3)o2)C2CCCC2)cc1,449,5.5% (inactive),-0.5% (inactive),98.3%,-94.6% (inactive),107%,-0.613 (inactive),-4.4e-05 (inactive),0.00446 (inactive),17.1% (inactive),11.7% (inactive)
CC(C)Cc1cc(C(=O)Nc2c(F)cc(F)cc2Br)no1,783,7.4% (inactive),-5% (inactive),114%,-4.5% (inactive),120%,-0.594 (inactive),3.8e-06 (inactive),0.00483 (inactive),-6.27% (inactive),2.03% (inactive)
CCN(CC)S(=O)(=O)c1ccc(F)c(C(=O)NCCC(C)C)c1,497,-22% (inactive),37.4% (inactive),79.2%,-22.3% (inactive),99.2%,-0.353 (inactive),-1.6e-05 (inactive),0.00438 (inactive),-18.3% (inactive),-20.2% (inactive)
COc1cc(C2N=C(c3ccccc3)NO2)cc(Br)c1O (centres undefined),770,4.6% (inactive),-13.7% (inactive),94.3%,-121% (inactive),108%,-0.546 (inactive),2.2e-05 (inactive),0.00675 (inactive),-15.8% (inactive),-15.1% (inactive)
